In all, about 35,000 sequences were measured (“fluorescence intensity (a.u.)”: median about 10,000, highest 2% from about 52,000 on). Shown is part of a subset that was picked to be rich in the highest values.
Target: T1, OsWOX13 (Oryza sativa, UniProt Q5QMM3 1-267)
T1 sequence: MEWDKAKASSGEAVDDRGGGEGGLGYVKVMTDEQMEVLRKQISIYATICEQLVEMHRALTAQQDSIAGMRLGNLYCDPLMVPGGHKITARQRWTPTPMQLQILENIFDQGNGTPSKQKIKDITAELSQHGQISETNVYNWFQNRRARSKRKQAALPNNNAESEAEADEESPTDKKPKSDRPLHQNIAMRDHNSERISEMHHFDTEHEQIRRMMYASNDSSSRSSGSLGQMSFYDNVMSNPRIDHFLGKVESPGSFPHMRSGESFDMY
Experiment: protein-binding microarray (RPBM); PBS, 2% BSA, 51.3 ng/ul salmon testes DNA, 50 uM zinc acetate, 200 nM TF, 25 C, 1 h; high values mean tight binding
Conditions: protein: recombinant; tags: N-terminal polyhistidine and DsRed monomer fusion (pET32a); label: CyDye5-dUTP incorporated in the synthesized complementary strand; 3' TTTTT single-stranded linker to array surface; dsDNA, one strand shown
Procedure, shortened: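 Binding signal is defined as the fluorescence intensity of each feature in arbitrary units, read on an Axon 4000B scanner. Transcription factors with N-terminal polyhistidine and DsRed fusions came from E. coli BL21-CodonPlus and were purified on Ni–NTA. They were incubated at 200 nM for 1 h at 25 °C on a custom Agilent array that had been made double-stranded with Cy5-dUTP, with 50 µM zinc acetate present, and the array was washed.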

Sequence	binding signal
GCCGCCACCTTCGCCTTTATAAAGCTTACCTTTGCTACCACGGAGTCACCTAGTGCAG	64800 fluorescence intensity (a.u.)
GATGATAAATTAAGTCACAATAAATAAATAATAATAATATCGGAGTCACCTAGTGCAG	5820 fluorescence intensity (a.u.)
CCATCACATCCGTTGGCCTAATTGATTTGTGAAGCATCAACGGAGTCACCTAGTGCAG	4240 fluorescence intensity (a.u.)
CTCCTTACAAATTTTGAAGATAATTTCGTAACACTTGGGGCGGAGTCACCTAGTGCAG	7610 fluorescence intensity (a.u.)
GTATTAATTGGGGTGATTCATGACAACGATGAGATATTAACGGAGTCACCTAGTGCAG	32700 fluorescence intensity (a.u.)
TTTAGATAATTAATATTTAAATAATTATACTCTCGTTTTGCGGAGTCACCTAGTGCAG	29600 fluorescence intensity (a.u.)
AATTAAATAAATTATAATTTATTTTATTGAGATTTGATTTCGGAGTCACCTAGTGCAG	41300 fluorescence intensity (a.u.)
CCATGATGATGAGTCATTTTAACAGTCTGCAAGTACTAAACGGAGTCACCTAGTGCAG	8500 fluorescence intensity (a.u.)
TAATTATTGACTAATATATTAATTAATATAATGTAATTTACGGAGTCACCTAGTGCAG	22700 fluorescence intensity (a.u.)
GTATGTTATTATATCAATTAGATTTATGCTAGCACTGTCGCGGAGTCACCTAGTGCAG	15200 fluorescence intensity (a.u.)
TCATAAATTATTTATAATTGCCTTGCTTAATTTACGCCTTCGGAGTCACCTAGTGCAG	28900 fluorescence intensity (a.u.)
ATATTGAATTATTGATTTGATGAAAATAATTTAGTATTATCGGAGTCACCTAGTGCAG	20500 fluorescence intensity (a.u.)
CCGACCCGTTGGATTGATAAAACCAACTGCTTCCCGCTCCCGGAGTCACCTAGTGCAG	6190 fluorescence intensity (a.u.)
CGTAATTAGTAGGTTGATTACTATTTGCTAATCATAAGTGCGGAGTCACCTAGTGCAG	65200 fluorescence intensity (a.u.)
ATGACTTGACGAGGTAAATAAAATTGGACCGGGCAGCAAACGGAGTCACCTAGTGCAG	3900 fluorescence intensity (a.u.)
TGAGGAGCAATTAATGAGTTTGATGGACAGAGATAATAGCCGGAGTCACCTAGTGCAG	9490 fluorescence intensity (a.u.)
CCTAATTAATCCATAATTATCAAAAGTTTACTGTAGCATCCGGAGTCACCTAGTGCAG	62800 fluorescence intensity (a.u.)
CATATGATTAATTAAAATTTTATCATTTAGAACTTGAAAACGGAGTCACCTAGTGCAG	34800 fluorescence intensity (a.u.)
TTATATTTAGATTGAAGCCAAAATAACCTAAGTTCACTATCGGAGTCACCTAGTGCAG	8620 fluorescence intensity (a.u.)
TGTTATAATAGTGTAGATTGATCGATATAATTGTATATGACGGAGTCACCTAGTGCAG	3170 fluorescence intensity (a.u.)
TCAAAATTGGAAGTTTGATTGAAATTGGAACGATGTGACGCGGAGTCACCTAGTGCAG	61400 fluorescence intensity (a.u.)
GTTAATTTTGTCGAGTTAATTGGATCTTTGCTTTGATGGGCGGAGTCACCTAGTGCAG	57600 fluorescence intensity (a.u.)

Sequence	binding signal
ATAAAATGTAAATTATGCTTAAAATGCTTTTAGTGATAAACGGAGTCACCTAGTGCAG	4750 fluorescence intensity (a.u.)
TTTAATTACTAATCAATTTCATACATTCATATAGTTTATTCGGAGTCACCTAGTGCAG	55600 fluorescence intensity (a.u.)
TTATAATTACTACATTATAATAAAAGTAAAATTGTATTTACGGAGTCACCTAGTGCAG	12100 fluorescence intensity (a.u.)
ATGTGGCCGATAATTGCTTTGCATGCTGATGGATGTGGCTCGGAGTCACCTAGTGCAG	4180 fluorescence intensity (a.u.)
CTTTAATTACCACCCGATCTCACCAACAAGCGGGGCAGCTCGGAGTCACCTAGTGCAG	20400 fluorescence intensity (a.u.)
TAATTAATAATTAATTAATTATGTGTTAATTGCTTGCTCCCGGAGTCACCTAGTGCAG	65500 fluorescence intensity (a.u.)
TAATAATAATAATAATAATAATAATAATAACACATCGCACCGGAGTCACCTAGTGCAG	4120 fluorescence intensity (a.u.)
TTTTGAAATTTCAGATTATTTTGTGTGGTTTTGTAATTTGCGGAGTCACCTAGTGCAG	4570 fluorescence intensity (a.u.)
TCTGACCTGTATACTAATTTATGACCATATACTTAATCAACGGAGTCACCTAGTGCAG	5380 fluorescence intensity (a.u.)
TTGCCAATTATGATTGGAGATTTACAAGTAGACTTCAATACGGAGTCACCTAGTGCAG	18500 fluorescence intensity (a.u.)
GATACTAATTATAAATATTAAGTGTAGACTATTAATAAAACGGAGTCACCTAGTGCAG	6430 fluorescence intensity (a.u.)
TGCGTGATTGTTGGGATTATTTTATTAATTGATCCAATGGCGGAGTCACCTAGTGCAG	57200 fluorescence intensity (a.u.)
TCTAAATGATTGTTATTTTCTTTCCTATTGTAAAGTTCAACGGAGTCACCTAGTGCAG	18900 fluorescence intensity (a.u.)
TAGTAATTGATTGCTGCCAAGATTACATTACTGCCCAATACGGAGTCACCTAGTGCAG	65500 fluorescence intensity (a.u.)
AAATTTTGATTTTAAAACTTAATTGTAAAGTTGACTTTAACGGAGTCACCTAGTGCAG	9040 fluorescence intensity (a.u.)
TTTATAATAGTTAATATTTAATTGATCATTTGCTAATGAGCGGAGTCACCTAGTGCAG	24900 fluorescence intensity (a.u.)
GTGACTGACTGATGATAAATTTGATAATACGCGTCGTTAGCGGAGTCACCTAGTGCAG	63100 fluorescence intensity (a.u.)
ATCTAAATTGTTTTAGATTTGTGCACAAGAACAAAAGAGACGGAGTCACCTAGTGCAG	16800 fluorescence intensity (a.u.)
CAAAAGAACAATTATTGATCAACTAATGTACACGTCCCAGCGGAGTCACCTAGTGCAG	13900 fluorescence intensity (a.u.)
TTTGATTTAATTTGTTCTGCAAACAGTCCGGAAAATGCCTCGGAGTCACCTAGTGCAG	53500 fluorescence intensity (a.u.)
TTTTAATTACTGATCTTCTTACAATTGCTTTTATGCTGTCCGGAGTCACCTAGTGCAG	19700 fluorescence intensity (a.u.)
